Common to all, as to set-up: species or system human, MV4-11 + K-562 + COLO205 + SK-N-BE2 + OVCAR-8
In experiment [1] the test system is CDK1. The settings on record: read-out: apparent Kd, n = 1.
For experiment [2], the system named is CDK2. The settings on record: read-out: apparent Kd, n = 1.
Experiment [3] relates to CDK5. Conditions: read-out: apparent Kd, n = 1.
Experiment [4] deals with LIMK2. The settings on record: read-out: apparent Kd, n = 1.
Experiment [5] deals with TESK1. Conditions: read-out: apparent Kd, compound concentrations: 100 nM and 1000 nM (sheet 'Samples'), n = 1.
The test system of experiment [6] is ADCK1. Conditions: read-out: apparent Kd, n = 1.
For experiment [7], the system named is MAPK8. Conditions: read-out: apparent Kd, n = 1.
Experiment [8] has as its system MTOR. The settings on record: read-out: apparent Kd, n = 1.
In experiment [9] the test system is PIK3CG. Conditions: read-out: apparent Kd, compound concentrations: 100 nM and 1000 nM (sheet 'Samples'), n = 1.
Experiment [10] relates to PRKAG1. Conditions: read-out: apparent Kd, n = 1.
The test system of experiment [11] is STK3. The settings on record: read-out: apparent Kd, compound concentrations: 100 nM and 1000 nM (sheet 'Samples'), n = 1.
Experiment [12] has as its system PYGL. Conditions: read-out: apparent Kd, n = 1.
The test system of experiment [13] is TEC. The settings on record: read-out: apparent Kd, n = 1.
In experiment [14] the test system is PIK3CA. The settings on record: read-out: apparent Kd, n = 1.
The subject of experiment [15] is IRAK3. The settings on record: read-out: apparent Kd, n = 1.
Experiment [16] relates to PTK2B. Conditions: read-out: apparent Kd, compound concentrations: 100 nM and 1000 nM (sheet 'Samples'), n = 1.
Experiment [17] concerns PTK2. The settings on record: read-out: apparent Kd, compound concentrations: 100 nM and 1000 nM (sheet 'Samples'), n = 1.
Experiment [18] deals with STK16. Conditions: read-out: apparent Kd, n = 1.
In experiment [19] the test system is ADRBK1. The settings on record: read-out: apparent Kd, n = 1.
[20] abbreviates: compound concentrations:100 nM and 1000 nM (sheet 'Samples').

The values that follow come from paper PMC11062922 (Nature Chemical Biology, 2023).

Read-outs that look alike come from different tables or passages of the source.

As for `CC(C)c1nc(-c2cccc(NS(=O)(=O)c3c(F)cccc3F)c2)c(-c2ccnc(Nc3ccc(N4CCOCC4)nc3)n2)s1.Cl` [GSK1723980B], the potency estimated from few doses in [1] (compound concentrations: 100 nM and 1000 nM (sheet 'Samples'), CATDS: 1.4820123571840101E-2) was 1.58 µM; in experiment [2] (compound concentrations: 100 nM and 1000 nM (sheet 'Samples'), CATDS: 1.87425082345213E-2), 0.614 µM; in experiment [3] (compound concentrations: 100 nM and 1000 nM (sheet 'Samples'), CATDS: 2.2922403030908301E-2), 0.35 µM; in experiment [4] (compound concentrations: 100 nM and 1000 nM (sheet 'Samples'), CATDS: 2.58899611952562E-2), 0.263 µM; in experiment [5] (CATDS: 3.6756821103285202E-2) it was 0.132 µM.
For the compound `N#Cc1cccc(Nc2nccc(-c3cnn4ncccc34)n2)c1` [GW778894X], the potency estimated from few doses was 2.05 µM in experiment [6] (setting [20]); 1.24 µM in [1] (setting [20]); 0.194 µM in experiment [2] (compound concentrations: 100 nM and 1000 nM (sheet 'Samples'), CATDS: 2.8219089282239498E-2); 0.669 µM in [3] (setting [20]); 1.33 µM in [7] (setting [20]).
In the case of `O=S(=O)(CCOCc1ccc(-c2ccc3ncnc(Nc4ccc(OCc5cccc(F)c5)c(Cl)c4)c3c2)o1)c1ccccc1` [GW615311X], the potency estimated from few doses in [7] (compound concentrations: 100 nM and 1000 nM (sheet 'Samples'), CATDS: 2.6376171995156399E-2) is 1.54 µM; in experiment [8] (compound concentrations: 100 nM and 1000 nM (sheet 'Samples'), CATDS: 4.7570184263153799E-2), 0.527 µM; in experiment [9] (CATDS: 3.2678630734210498E-2), 0.992 µM; in [10] (compound concentrations: 100 nM and 1000 nM (sheet 'Samples'), CATDS: 2.7047929037046701E-2), 1.45 µM; in [11] (CATDS: 2.3351352966808198E-2) it was 2.07 µM.
In the case of `Nc1nc(N)c2nc(-c3ccccc3)[nH]c2n1` [SKF-12778], the potency estimated from few doses in experiment [6] (setting [20]) was 1.2 µM; in experiment [8] (setting [20]), 0.4 µM; in experiment [12] (setting [20]), 1.64 µM; in experiment [13] (setting [20]), 1.16 µM.
With `CC(C)c1nc(-c2ccc(F)c(NS(=O)(=O)c3c(F)cccc3F)c2)c(-c2ccnc(Nc3ccc(N4CCOCC4)nc3)n2)s1` [GSK1804250A], the potency estimated from few doses in [4] (setting [20]) was 0.478 µM.
In the case of `Nc1ncc(-c2cn[nH]c2)c2scc(-c3ccc4c(c3)CCN4C(=O)Cc3ccccc3)c12` [GSK2593067A], the potency estimated from few doses in experiment [11] (CATDS: 6.6601304210445203E-2) was 1.19 µM.
In the case of `CN1CCN(Cc2ccc(NC(=O)Nc3ccc(N(C)c4ccnc(Nc5ccc(CS(C)(=O)=O)cc5)n4)cc3)cc2)CC1.Cl` [GW827654A], the potency estimated from few doses in experiment [6] (compound concentrations: 100 nM and 1000 nM (sheet 'Samples'), CATDS: 3.6113243316098803E-2) is 1.52 µM.
Take `Fc1ccc(-c2c(-c3ccncc3)[nH]c3nccnc23)cc1` [RO1155697-000]: the potency estimated from few doses in [7] (setting [20]) is 1.79 µM.
On to `Cc1cc(O)cc(C)c1/C=C/c1cncc(-c2nn[nH]n2)c1.Cl` [GW441806A], for which the potency estimated from few doses in [14] (compound concentrations: 100 nM and 1000 nM (sheet 'Samples'), CATDS: 8.3670028423682499E-2) is 0.256 µM; in [5] (CATDS: 4.6291633424982298E-2), 1.29 µM.
Regarding `CN1CCc2ccc(Nc3nccc(-c4c(-c5cccc(NC(=O)c6c(F)cccc6F)c5)nc5ccccn45)n3)cc2C1.Cl` [GSK1010829B], in [11] (CATDS: 3.0039466965453999E-2), the potency estimated from few doses is 2.17 µM.
Regarding `CNC(=O)c1ccccc1Nc1nc(Nc2cccc(CS(C)(=O)=O)c2)ncc1C.O=CO` [GSK1520489A], the potency estimated from few doses was 0.0162 µM in experiment [15] (compound concentrations: 100 nM and 1000 nM (sheet 'Samples'), CATDS: 6.3642542209879499E-2); 0.517 µM in experiment [7] (compound concentrations: 100 nM and 1000 nM (sheet 'Samples'), CATDS: 1.2501380881005299E-2); 0.0655 µM in experiment [16] (CATDS: 2.8071916989063601E-2); 0.0302 µM in [17] (CATDS: 4.2767285410469903E-2); 0.0911 µM in experiment [18] (compound concentrations: 100 nM and 1000 nM (sheet 'Samples'), CATDS: 2.3983880535388601E-2); 0.0135 µM in [13] (compound concentrations: 100 nM and 1000 nM (sheet 'Samples'), CATDS: 7.2078436601234794E-2).
For `COc1ccc(C2=C(Nc3cccc(O)c3)C(=O)NC2=O)cc1` [SB-390766], the potency estimated from few doses in [14] (setting [20]) was 0.115 µM; in experiment [18] (setting [20]), 1.59 µM.
As to `COc1ccc(-c2nn3ncccc3c2-c2ccnc(Nc3ccc4c(c3)OCCO4)n2)cc1` [GW827106X], the potency estimated from few doses in [14] (compound concentrations: 100 nM and 1000 nM (sheet 'Samples'), CATDS: 0.187165726463497) was 0.172 µM; in experiment [9] (CATDS: 5.53437190113686E-2), 1.18 µM.
Consider `Nc1c(C(=O)c2ccccc2)cnn1-c1ccc(F)cc1` [RO1151246-000], for which, in experiment [1] (setting [20]), the potency estimated from few doses is 1.88 µM.
Regarding `COc1ccc(S(=O)(=O)NC2CCN(c3cc(C)nc(Nc4cccc(C#N)c4)n3)CC2)cc1.O=C(O)C(F)(F)F` [GSK1653539A], the potency estimated from few doses in [9] (CATDS: 0.32479738642046602) was 1.38 µM.
As for `COc1ccc(C2=C(c3cn(C)c4ccccc34)C(=O)NC2=O)cc1OC` [RO3206363-000], the potency estimated from few doses in [10] (compound concentrations: 100 nM and 1000 nM (sheet 'Samples'), CATDS: 0.103334601265543) is 0.0995 µM; in experiment [12] (compound concentrations: 100 nM and 1000 nM (sheet 'Samples'), CATDS: 3.1878798319940699E-2), 1.85 µM.
With `COc1cc(F)c(F)c(F)c1C(=O)c1cnc(NC2CCN(S(C)(=O)=O)CC2)nc1N` [RO4600703-000], the potency estimated from few doses in [1] (setting [20]) was 0.368 µM; in experiment [2] (setting [20]), 0.0902 µM; in [3] (setting [20]), 0.138 µM.
Regarding `Clc1ccc(-c2nn3ncccc3c2-c2ccnc(Nc3ccccc3)n2)cc1` [GW829055X], the potency estimated from few doses in experiment [6] (compound concentrations: 100 nM and 1000 nM (sheet 'Samples'), CATDS: 3.6697893678181097E-2) is 1.43 µM; in experiment [19] (compound concentrations: 100 nM and 1000 nM (sheet 'Samples'), CATDS: 3.1852234097214598E-2), 2.08 µM; in experiment [10] (compound concentrations: 100 nM and 1000 nM (sheet 'Samples'), CATDS: 3.7997381036159197E-2), 1.32 µM; in experiment [12] (compound concentrations: 100 nM and 1000 nM (sheet 'Samples'), CATDS: 3.3581254695289102E-2) it was 1.8 µM; in [11] (CATDS: 3.09457854656708E-2) it was 2.27 µM.
On to `NS(=O)(=O)c1cccc(-c2ccc3nccc(-c4cccc(S(N)(=O)=O)c4)c3c2)c1` [GW867253X], for which the potency estimated from few doses in [19] (compound concentrations: 100 nM and 1000 nM (sheet 'Samples'), CATDS: 0.51630856929824398) is 1.86 µM.
Consider `COc1ccc(Nc2nccc(N3CCC(NC(=O)Nc4cccc(OC)c4)C3)n2)cc1` (stereo not shown) [GSK1379742A], for which, in experiment [1] (compound concentrations: 100 nM and 1000 nM (sheet 'Samples'), CATDS: 0.12045824140997501), the potency estimated from few doses is 1.77 µM.
Turning to `COc1ccc(C2=NC(c3ccc(Cl)cc3F)C(C(=O)Nc3ccc4[nH]ncc4c3)=C(C)N2)cn1.O=C(O)C(F)(F)F` (stereo not shown) [GSK534913A], in experiment [19] (setting [20]), the potency estimated from few doses is 0.895 µM.
Regarding `Fc1ccc(-c2ncn(C3CCNCC3)c2-c2ccnc(Oc3ccc4c(c3)OCO4)n2)cc1` [SB-250715], the potency estimated from few doses was 1.85 µM in experiment [6] (setting [20]), 2.15 µM in experiment [19] (setting [20]), 1.75 µM in [10] (setting [20]) and 1.99 µM in experiment [12] (setting [20]).
As to `COc1cc(N2CCN(C(C)C)CC2)ccc1Nc1nc(Nc2cccc(F)c2C(=O)O)c2cc[nH]c2n1` [GSK1819799A], the potency estimated from few doses in [7] (compound concentrations: 100 nM and 1000 nM (sheet 'Samples'), CATDS: 0.22198197498325201) was 0.0849 µM; in experiment [16] (CATDS: 7.8469335656757594E-2), 0.466 µM; in [17] (CATDS: 7.4046545419842305E-2), 0.522 µM.
In the case of `Cl.Oc1ccc2ncnc(Nc3ccc(OCc4ccccc4)cc3)c2c1` [GI262866A], in experiment [18] (setting [20]), the potency estimated from few doses is 1.16 µM.
As to `NC(=O)c1cccnc1COc1cc(-c2ccc(N3CCOCC3)nc2)cc2ncccc12` [BI01125081], the potency estimated from few doses in experiment [15] (setting [20]) was 0.577 µM; in experiment [18] (setting [20]), 1.24 µM.
